The target of experiment [1] is Serine/threonine-protein kinase pim-2 (Homo sapiens) (UniProt Q9P1W9). Conditions: at 1 µM.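 Further: each value is a mean of the inhibition measurements against the kinase.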
Experiment [2] concerns the target Serine/threonine-protein kinase pim-3 (Homo sapiens) (UniProt Q86V86). Conditions: at 0.1 µM.
For experiment [3] the target is unchanged. Conditions: at 1 µM.
Experiment [4] deals with T1, MAP kinase-activated protein kinase 5 (Homo sapiens) (UniProt Q8IW41).
T1 sequence (whole entry): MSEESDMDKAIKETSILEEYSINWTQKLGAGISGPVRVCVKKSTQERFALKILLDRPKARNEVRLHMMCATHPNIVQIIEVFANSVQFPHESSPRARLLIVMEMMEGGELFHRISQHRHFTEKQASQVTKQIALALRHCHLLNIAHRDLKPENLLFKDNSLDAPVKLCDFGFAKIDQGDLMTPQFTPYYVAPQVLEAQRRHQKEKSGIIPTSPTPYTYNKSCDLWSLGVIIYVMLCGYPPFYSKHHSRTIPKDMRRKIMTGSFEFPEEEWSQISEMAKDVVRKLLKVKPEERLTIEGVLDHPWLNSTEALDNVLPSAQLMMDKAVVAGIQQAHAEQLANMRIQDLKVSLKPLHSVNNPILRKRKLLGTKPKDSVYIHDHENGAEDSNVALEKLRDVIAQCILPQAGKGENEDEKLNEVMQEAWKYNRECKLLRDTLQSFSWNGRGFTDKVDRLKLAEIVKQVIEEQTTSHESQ
The conditions noted are these: at 0.1 µM.

Experiment [5] deals with T1, MAP kinase-activated protein kinase 5 (Homo sapiens). Conditions: at 1 µM.
For experiment [6], the target named is Serine/threonine-protein kinase SIK1 (Homo sapiens) (UniProt P57059). Conditions: at 0.1 µM.
Serine/threonine-protein kinase SIK1 (Homo sapiens), sequence (P57059 whole entry): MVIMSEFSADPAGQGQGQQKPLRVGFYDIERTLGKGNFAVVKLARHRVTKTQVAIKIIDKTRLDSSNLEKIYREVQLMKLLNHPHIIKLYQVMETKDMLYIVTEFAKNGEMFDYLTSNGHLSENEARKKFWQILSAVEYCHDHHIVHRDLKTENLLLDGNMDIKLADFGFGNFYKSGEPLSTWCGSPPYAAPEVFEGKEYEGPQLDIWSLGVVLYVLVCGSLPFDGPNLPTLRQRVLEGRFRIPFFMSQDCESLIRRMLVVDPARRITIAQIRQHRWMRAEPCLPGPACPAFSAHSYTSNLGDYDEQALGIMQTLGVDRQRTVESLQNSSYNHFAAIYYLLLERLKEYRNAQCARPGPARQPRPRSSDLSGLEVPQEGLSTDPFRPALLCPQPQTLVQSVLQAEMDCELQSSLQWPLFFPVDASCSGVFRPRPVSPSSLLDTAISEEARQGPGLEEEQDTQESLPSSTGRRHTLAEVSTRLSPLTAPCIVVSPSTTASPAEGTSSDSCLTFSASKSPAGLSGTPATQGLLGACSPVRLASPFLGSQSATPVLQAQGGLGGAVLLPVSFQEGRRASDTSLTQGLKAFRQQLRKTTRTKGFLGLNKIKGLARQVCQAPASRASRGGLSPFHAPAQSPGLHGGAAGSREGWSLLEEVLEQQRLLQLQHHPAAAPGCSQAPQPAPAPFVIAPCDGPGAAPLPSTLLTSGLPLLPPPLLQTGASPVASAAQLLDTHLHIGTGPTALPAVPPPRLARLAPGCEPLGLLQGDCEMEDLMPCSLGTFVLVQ
For experiment [7] the target is unchanged. The conditions noted are these: at 1 µM.
The target in experiment [8] is Serine/threonine-protein kinase SIK2 (Homo sapiens) (UniProt Q9H0K1). The conditions noted are these: at 0.1 µM.
Serine/threonine-protein kinase SIK2 (Homo sapiens), sequence (Q9H0K1 whole entry, looked up): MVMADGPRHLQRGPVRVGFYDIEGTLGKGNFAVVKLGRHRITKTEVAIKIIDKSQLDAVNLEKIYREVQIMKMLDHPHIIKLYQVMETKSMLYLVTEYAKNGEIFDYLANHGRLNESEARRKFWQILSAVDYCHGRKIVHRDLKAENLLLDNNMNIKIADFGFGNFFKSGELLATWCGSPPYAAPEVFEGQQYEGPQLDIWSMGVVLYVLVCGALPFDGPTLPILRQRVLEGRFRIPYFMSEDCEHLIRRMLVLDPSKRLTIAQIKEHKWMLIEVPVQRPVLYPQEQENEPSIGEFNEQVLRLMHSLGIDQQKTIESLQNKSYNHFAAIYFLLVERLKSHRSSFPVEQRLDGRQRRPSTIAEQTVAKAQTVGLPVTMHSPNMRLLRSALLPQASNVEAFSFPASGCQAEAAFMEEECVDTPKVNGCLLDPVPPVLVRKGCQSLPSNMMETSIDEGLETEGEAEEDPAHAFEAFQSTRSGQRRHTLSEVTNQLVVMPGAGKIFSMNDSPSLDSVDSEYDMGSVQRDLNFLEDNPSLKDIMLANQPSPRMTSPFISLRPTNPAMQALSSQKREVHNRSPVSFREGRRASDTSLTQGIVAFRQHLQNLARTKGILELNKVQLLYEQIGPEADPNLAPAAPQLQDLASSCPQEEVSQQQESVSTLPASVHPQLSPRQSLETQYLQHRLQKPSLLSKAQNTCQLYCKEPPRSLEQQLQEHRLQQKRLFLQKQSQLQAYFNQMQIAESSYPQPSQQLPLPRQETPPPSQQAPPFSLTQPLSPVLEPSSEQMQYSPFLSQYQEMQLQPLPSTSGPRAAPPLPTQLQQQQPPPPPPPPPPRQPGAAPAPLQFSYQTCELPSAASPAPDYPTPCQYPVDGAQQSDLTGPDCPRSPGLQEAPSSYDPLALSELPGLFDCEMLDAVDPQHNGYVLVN
For experiment [9] the target is unchanged. The conditions noted are these: at 1 µM.
Experiment [10] addresses T2, Serine/threonine-protein kinase TBK1 (Homo sapiens) (UniProt Q9UHD2).
T2 sequence (whole entry): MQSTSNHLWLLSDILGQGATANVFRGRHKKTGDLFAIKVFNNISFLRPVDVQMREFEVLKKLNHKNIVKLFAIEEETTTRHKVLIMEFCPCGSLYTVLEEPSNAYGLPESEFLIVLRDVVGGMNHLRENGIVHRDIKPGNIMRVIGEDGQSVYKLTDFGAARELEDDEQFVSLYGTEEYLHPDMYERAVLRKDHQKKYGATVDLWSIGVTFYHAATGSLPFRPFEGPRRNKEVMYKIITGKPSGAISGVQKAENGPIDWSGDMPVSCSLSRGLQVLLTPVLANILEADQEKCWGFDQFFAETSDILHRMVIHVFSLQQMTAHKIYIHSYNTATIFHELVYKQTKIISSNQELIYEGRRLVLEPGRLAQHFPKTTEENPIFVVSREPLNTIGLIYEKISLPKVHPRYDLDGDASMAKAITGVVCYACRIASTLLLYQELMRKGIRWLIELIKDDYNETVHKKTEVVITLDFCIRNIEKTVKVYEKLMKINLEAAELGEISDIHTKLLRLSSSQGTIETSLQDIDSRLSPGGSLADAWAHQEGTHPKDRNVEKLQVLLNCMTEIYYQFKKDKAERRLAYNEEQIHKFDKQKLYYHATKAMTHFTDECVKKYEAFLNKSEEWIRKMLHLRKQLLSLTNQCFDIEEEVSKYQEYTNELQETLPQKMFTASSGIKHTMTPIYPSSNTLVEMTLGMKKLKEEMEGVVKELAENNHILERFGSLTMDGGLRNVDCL
The conditions noted are these: at 0.1 µM.

Experiment [11] concerns the target T2, Serine/threonine-protein kinase TBK1 (Homo sapiens). The conditions noted are these: at 1 µM.
The target of experiment [12] is T3, Testis-specific serine/threonine-protein kinase 1 (Homo sapiens) (UniProt Q9BXA7).
T3 sequence (whole entry): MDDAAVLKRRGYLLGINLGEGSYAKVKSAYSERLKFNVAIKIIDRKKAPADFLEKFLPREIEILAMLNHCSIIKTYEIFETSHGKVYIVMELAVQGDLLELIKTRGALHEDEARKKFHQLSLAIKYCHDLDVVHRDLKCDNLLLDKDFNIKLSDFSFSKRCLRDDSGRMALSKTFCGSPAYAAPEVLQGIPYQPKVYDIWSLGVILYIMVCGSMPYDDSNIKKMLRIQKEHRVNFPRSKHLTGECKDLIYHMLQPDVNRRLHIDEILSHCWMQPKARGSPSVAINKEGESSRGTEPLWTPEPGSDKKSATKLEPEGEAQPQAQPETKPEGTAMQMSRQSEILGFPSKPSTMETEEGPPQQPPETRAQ
Conditions: at 0.1 µM.

The target of experiment [13] is T3, Testis-specific serine/threonine-protein kinase 1 (Homo sapiens). The conditions noted are these: at 1 µM.
In experiment [14] the target is T4, Testis-specific serine/threonine-protein kinase 2 (Homo sapiens) (UniProt Q96PF2).
T4 sequence (whole entry): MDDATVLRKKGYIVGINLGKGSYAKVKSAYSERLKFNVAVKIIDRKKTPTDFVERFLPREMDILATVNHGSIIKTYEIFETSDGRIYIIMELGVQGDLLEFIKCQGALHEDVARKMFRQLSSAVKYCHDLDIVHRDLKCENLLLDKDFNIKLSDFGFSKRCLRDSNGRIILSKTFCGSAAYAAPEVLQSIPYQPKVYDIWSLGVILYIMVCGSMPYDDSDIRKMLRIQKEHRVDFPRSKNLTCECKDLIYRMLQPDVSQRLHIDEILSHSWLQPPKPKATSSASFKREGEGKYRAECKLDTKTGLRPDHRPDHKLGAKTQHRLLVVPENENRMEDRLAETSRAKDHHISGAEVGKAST
Conditions: at 0.1 µM.

Experiment [15] addresses T4, Testis-specific serine/threonine-protein kinase 2 (Homo sapiens). The conditions noted are these: at 1 µM.
Experiment [16] addresses Casein kinase I isoform alpha (Homo sapiens) (UniProt P48729). Conditions: at 0.1 µM.
The target is the same in experiment [17]. The conditions noted are these: at 1 µM.
Experiment [18] has as its target Casein kinase I isoform gamma-1 (Homo sapiens) (UniProt Q9HCP0). Conditions: at 0.1 µM.
Experiment [19] has the same target. The conditions noted are these: at 1 µM.
Experiment [20] concerns the target Casein kinase I isoform gamma-2 (Homo sapiens) (UniProt P78368). Conditions: at 0.1 µM.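 Further: values are mean inhibition figures reported as part of the GSK PKIS dataset.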

Serine/threonine-protein kinase pim-2 (Homo sapiens), sequence (Q9P1W9 whole entry, looked up): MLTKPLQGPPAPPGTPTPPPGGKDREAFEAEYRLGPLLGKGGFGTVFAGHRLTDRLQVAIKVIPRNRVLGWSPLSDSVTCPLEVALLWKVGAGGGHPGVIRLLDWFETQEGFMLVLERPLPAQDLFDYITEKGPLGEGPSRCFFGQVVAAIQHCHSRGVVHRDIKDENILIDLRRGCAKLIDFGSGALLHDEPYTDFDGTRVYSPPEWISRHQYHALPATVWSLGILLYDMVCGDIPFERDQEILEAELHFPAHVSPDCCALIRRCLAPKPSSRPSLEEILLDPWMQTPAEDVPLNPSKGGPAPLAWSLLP
Casein kinase I isoform gamma-1 (Homo sapiens), sequence (Q9HCP0 whole entry, looked up, canonical isoform): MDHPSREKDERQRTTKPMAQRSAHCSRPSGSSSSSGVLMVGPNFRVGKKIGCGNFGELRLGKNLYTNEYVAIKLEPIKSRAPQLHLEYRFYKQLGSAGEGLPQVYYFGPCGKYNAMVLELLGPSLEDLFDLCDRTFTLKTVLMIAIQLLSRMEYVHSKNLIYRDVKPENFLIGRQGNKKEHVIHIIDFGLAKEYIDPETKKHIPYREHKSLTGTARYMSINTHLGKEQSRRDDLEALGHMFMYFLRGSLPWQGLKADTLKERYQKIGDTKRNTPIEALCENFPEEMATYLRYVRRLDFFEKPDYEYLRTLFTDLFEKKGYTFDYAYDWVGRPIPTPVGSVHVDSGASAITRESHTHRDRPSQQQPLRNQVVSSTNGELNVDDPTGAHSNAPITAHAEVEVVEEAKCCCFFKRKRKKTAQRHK
Casein kinase I isoform gamma-2 (Homo sapiens), sequence (P78368 whole entry, looked up, canonical isoform): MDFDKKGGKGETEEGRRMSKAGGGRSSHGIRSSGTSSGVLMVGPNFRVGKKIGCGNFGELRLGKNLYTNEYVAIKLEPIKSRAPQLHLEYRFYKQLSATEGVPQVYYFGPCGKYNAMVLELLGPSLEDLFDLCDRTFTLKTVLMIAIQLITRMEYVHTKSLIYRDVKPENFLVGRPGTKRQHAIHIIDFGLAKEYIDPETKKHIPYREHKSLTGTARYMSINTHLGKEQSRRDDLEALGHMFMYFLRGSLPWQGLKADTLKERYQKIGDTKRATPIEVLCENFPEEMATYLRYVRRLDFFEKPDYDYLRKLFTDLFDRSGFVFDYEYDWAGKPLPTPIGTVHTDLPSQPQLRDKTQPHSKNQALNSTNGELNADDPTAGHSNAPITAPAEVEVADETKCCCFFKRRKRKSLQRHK
Casein kinase I isoform alpha (Homo sapiens), sequence (P48729 2-337 limits assumed): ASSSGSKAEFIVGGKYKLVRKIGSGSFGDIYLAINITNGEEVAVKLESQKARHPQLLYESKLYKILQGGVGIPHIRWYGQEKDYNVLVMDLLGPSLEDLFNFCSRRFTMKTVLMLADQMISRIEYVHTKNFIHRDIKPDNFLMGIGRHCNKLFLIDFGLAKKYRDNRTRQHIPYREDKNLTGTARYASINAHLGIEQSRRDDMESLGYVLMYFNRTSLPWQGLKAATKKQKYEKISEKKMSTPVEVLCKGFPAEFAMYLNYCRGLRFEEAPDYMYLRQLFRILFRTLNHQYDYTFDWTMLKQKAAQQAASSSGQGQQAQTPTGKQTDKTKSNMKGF

On to `Fc1ccc(-c2nc3n(c2-c2ccncc2)CCS3)cc1`, for which the inhibition (in general, the change of the read-out against control, counted positive when it falls) was -3.08% in experiment [1]; -1.3% in experiment [2]; -1.87% in [3]; 1.2% in experiment [4]; 0.34% in experiment [5]; 5% in experiment [6]. The inhibition in experiment [7] came out at 13.5%; in experiment [8] it was 1.21%; in experiment [9], 7.35%; in [10], 2.27%; in experiment [11] it was 2.87%; in experiment [12], 3.08%. Moreover, the inhibition in [13] worked out at 2.73%; in [14], 1.01%; in experiment [15], 0.48%; in [16], 10.8%; in [17] it was 42.4%; in experiment [18] it was 0.76%. The inhibition in experiment [19] was 5.36%; in experiment [20] it was -1.13%.
Take `C[C@@H](Oc1cc(-n2cnc3ccc(OC4CCN(C)CC4)cc32)sc1C(N)=O)c1ccccc1Cl`: the inhibition is -3.56% in [1]; 8.14% in [2]; 45% in experiment [3]; 1.31% in experiment [4]; 1.54% in [5]; 3.1% in experiment [6]. The inhibition worked out at 19.3% in experiment [7]; 6.72% in experiment [8]; 14% in experiment [9]; 4.61% in experiment [10]; 4.33% in [11]; 4.11% in experiment [12]. Also, the inhibition in experiment [13] was determined as 10.3%; in experiment [14] it was 2.61%; in experiment [15] it was 1.72%; in experiment [16] it was 4.09%; in experiment [17], 6.16%; in [18], 0.61%. The figures for the inhibition in [19] and in [20] were -0.21% and 0.26%, respectively.
In the case of `NS(=O)(=O)c1ccc(Nc2cc(-c3ccc(O)c(F)c3)n[nH]2)cc1`, the inhibition is 0.39% in experiment [1]; -0.55% in [2]; 1.15% in experiment [3]; -1.43% in [4]; -1.22% in experiment [5]; -8.2% in [6]. In addition, the inhibition was -0.79% in experiment [7]; -6.2% in [8]; 8.46% in experiment [9]; -1% in experiment [10]; 7.59% in experiment [11]; -1.37% in [12]. The inhibition in experiment [13] is -0.04%; in [14], -3.53%; in experiment [15] it was -0.52%; in [16], -2.61%; in experiment [17] it was 4.49%; in experiment [18], -2%. Moreover, the inhibition in experiment [19] is 0.81%; in [20], -1.44%.
Consider `COc1cc(Nc2ncc(-c3ccccc3)o2)cc(OC)c1OC`, for which the inhibition in [1] is 1.06%; in [2] it was 0.31%; in [3], 1.87%; in experiment [4] it was -0.54%; in experiment [5], 0.01%; in experiment [6], 0.98%. The inhibition in experiment [7] is 27.4%; in experiment [8] it was 3.12%; in experiment [9], 30.6%; in experiment [10], 2.26%; in experiment [11] it was 13.7%; in [12] it was 0.03%. The inhibition in [13] is -0.04%; in experiment [14], -1.14%; in [15] it was -1.3%; in experiment [16] it was -0.72%; in experiment [17] it was 1.29%; in experiment [18], -1.4%. In addition, the inhibition in experiment [19] was -0.76%; in [20], -1.34%.
For the molecule `O=C(NCC1CC1)c1ccc(-c2cccc(C(=O)NC3CC3)c2)cc1`, the inhibition is 0.96% in [1]; -0.84% in experiment [2]; -3.1% in [3]; 0.6% in [4]; -0.88% in [5]; 0.25% in experiment [6]. In addition, the inhibition is 4.41% in experiment [7]; -1.64% in experiment [8]; -0.16% in [9]; 2.28% in experiment [10]; 0.69% in [11]; 2.17% in [12]. In addition, the inhibition in [13] is -0.94%; in [14], 0.33%; in experiment [15], -1.83%; in experiment [16], 2.21%; in experiment [17] it was 3.38%; in [18], 2.43%. Further, the inhibition was determined as 3.84% in experiment [19] and 1.59% in experiment [20].
As for `COc1ccc2cc(-c3c(-c4ccncc4)nc(-c4ccc([S+](C)[O-])cc4C)n3C)ccc2c1` (stereo not given), the inhibition is 0.03% in experiment [1]; 0.41% in experiment [2]; 0.9% in experiment [3]; -0.74% in [4]; -0.31% in experiment [5]; -2.25% in experiment [6]. The inhibition in experiment [7] is 3.56%; in [8], -6.12%; in experiment [9], -0.83%; in experiment [10] it was 0.16%; in [11] it was 1.97%; in experiment [12], 0.4%. The inhibition is -0.58% in experiment [13]; 0.06% in [14]; -0.06% in experiment [15]; 0.77% in [16]; 0.53% in experiment [17]; -0.99% in [18]. The inhibition in experiment [19] was -0.39%; in experiment [20] it was -0.73%.

Values taken from ChEMBL document CHEMBL1961873, “Compounds: GSK PKIS; Assays: Nanosyn kinase panel” (2012).
